The results in this text go back to article PMC12136788.

Over roughly 24,000 sequences, “enrichment r” has its median near 0.99; the highest 2% begin near 3.7. The list is a sample of the results.

Sequences and labels used below:
T1: UNK ZnF1-3 (human, UniProt Q9C0B0 31-174)
T1 sequence: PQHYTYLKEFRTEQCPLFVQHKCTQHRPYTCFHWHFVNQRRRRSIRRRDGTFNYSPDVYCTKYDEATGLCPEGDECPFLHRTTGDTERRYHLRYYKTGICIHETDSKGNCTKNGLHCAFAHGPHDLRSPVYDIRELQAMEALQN

B1: 27242051_27281840_773_CDS_ENSMUSG00000009621_ENSMUST00000056176|mouse|control|control (ssRNA)
RNA: GGGAGUUCUACAGUCCGACGAUCCAGCUCACUGUUUCUUAGUCCAAAUUUGUCAUGGCAGACUUUGAGGAAGGUGCGAAUAUUCUUCAGACACAAGAACUGGGACAUCUGCGGCCGGAAGUUGAUGUCCUUAAGGUCGAUGGACAACAGAGGAUUGAGCAUCA
B2: chr20:43533646:43533647:+_ENSG00000166913_ENST00000353703|hu_mus|FALSE|FALSE (ssRNA)
RNA: GGGAGUUCUACAGUCCGACGAUCGAAAUUCAGCGCCAGGCCGAGGCGAAUCGGGUGUGUAGGCUGCAUUUCUUUCUUGCUGAUUUCAAAUGCUUCUUGGUAAGCCUGCUGGGAGUUGGACACCGUGGUUUGUUUAUUUUCUCCCAACAGAGGAUUGAGCAUCA
B3: chr1:171751117:171751118:+_ENSG00000010165_ENST00000361735|hu_hu|motif|central (ssRNA)
RNA: GGGAGUUCUACAGUCCGACGAUCCUUUUAGGUAAGAGGUUCAUGUUCCUACUGCCGAAGCUGCGUUUUCAAGACUCCCCGGUUCCCUGUGAGAUACCAUUUGAGGAGCUUGCCCACCACACGCAGGCUCCGGGACACUGCAGUCAACAGAGGAUUGAGCAUCA
B4: chr10:120833061:120833062:-_ENSG00000107581_ENST00000369144|perfect_dup|motif|central (ssRNA)
RNA: GGGAGUUCUACAGUCCGACGAUCUUGGGACUCUUCUUUAGCAGCUUCUGUUUUUUCCUCUGCUAAUUUCAAAUAUGCCCGGACAACAUCUUCUAAAGAUUUAAUGUUUACCUGUUGGCAUAUGUUCUUAUAUUGAUAUAACCCCAACAGAGGAUUGAGCAUCA
B5: 18861418_18861648_5666_CDS_ENSG00000157106_ENST00000446231|human|control|control (ssRNA)
RNA: GGGAGUUCUACAGUCCGACGAUCCAGCCUAGGGUCAUCCUCAUCUAAAGGAAUUUGACCAGCGUUGAGUUUAAGGAAAGUAAAGUAUGCACUGCAAGAGAGUUUGUACAGGCUGAAUAUUCUAUCUACAACUUUCCUCCACACCAACAGAGGAUUGAGCAUCA
B6: chr11:48615247:48615248:+_ENSMUSG00000020372_ENSMUST00000020640|perfect_dup|FALSE|FALSE (ssRNA)
RNA: GGGAGUUCUACAGUCCGACGAUCUCCAUCCCAGGAGCCUGAGAGGGCAAACUGGCCAUCUGAGGAGAUAACCACAUCACUAACAAAGUGGGAGUGACCCCGCAGAGCACGCUGUGGAAUUCCAUAGUUGGUCUCAUCCCUGGUCAACAGAGGAUUGAGCAUCA
B7: chr5:110835399:110835400:-_ENSG00000164211_ENST00000296632|hu_hu|motif|central (ssRNA)
RNA: GGGAGUUCUACAGUCCGACGAUCUGAGAGCCUGUCUCAAAAUUUAAAAAAAAAAAAGUGAAAAUGCCCUCUCUUAGAUAGCGGUUUACUUUAGGAAUAAAACCAAACAUUGUACUAGUGAACCAAAAACAUUUCAAAUUUUUCCAACAGAGGAUUGAGCAUCA
B8: chr1:39494564:39494565:+_ENSG00000168653_ENST00000372967|hu_hu|hu_hu_hu_mus_True|68_78 (ssRNA)
RNA: GGGAGUUCUACAGUCCGACGAUCAUGCAUUCGCCUCAUCGUUUUGUACCGAAGCAAACACUCUACGAAAUCAUCAUACUCUAUCUUGCACUCCUUUUUCGCCCGGGUCCCACCGAUCCCGUGUGCACACUCUAUCCACUCUUUCAACAGAGGAUUGAGCAUCA
B9: chr14:66974463:66974464:+_ENSMUSG00000022044_ENSMUST00000074523|mus_hu|mus_mus_mus_hu_False|18_58 (ssRNA)
RNA: GGGAGUUCUACAGUCCGACGAUCUUGUAGGACGACUUAUUCAGGGGAUCGGCCAGGAAGCAGGAGCAGAACAAGGACACUAGUGGGAGCUCCUUCAUCUUCUCUUUGUAGGCAGCAAGAGUCAUGUUUCUGGGAUCUGGUGGCCAACAGAGGAUUGAGCAUCA
B10: chr5:125866394:125866395:-_ENSMUSG00000008348_ENSMUST00000136312|mus_hu|FALSE|FALSE (ssRNA)
RNA: GGGAGUUCUACAGUCCGACGAUCACAACUUUAUUGAAAGGAAAGUGCAAUGAAAUUUGUUGAAACCUUAAAAGGGGAAACUUAGACACCCCCCCUCAAGCGCAGGACCAAGUGCAGAGUGGACUCUUUCUGGAUGUUGUAGUCCAACAGAGGAUUGAGCAUCA
B11: 44041996_44042116_73_3pUTR_ENSMUSG00000034342_ENSMUST00000037644|mouse|control|control (ssRNA)
RNA: GGGAGUUCUACAGUCCGACGAUCUCGGCCGCGAGCGAGGGAAUGGAGCCGGGCGAGAAGGAGGGGCCUCUCCGGCAACCACCGCCGGCGCUCGCAGCCCAGGGAGUGAGAGGGAGGCGCCCGCCCUGAGGCGCGCCCCUGCGCCAACAGAGGAUUGAGCAUCA
B12: chr19:16212804:16212805:+_ENSG00000167460_ENST00000300933|hu_mus|hu_hu_hu_mus_False|78_78 (ssRNA)
RNA: GGGAGUUCUACAGUCCGACGAUCAACAAUUCUGGAGUGAAGGAAAGAUGUAACAUGCAAUUAAUUAAAAGCUCAGUCAGAAGGCACAUGGGCAACAAUGAUCACCCCAGCAUUCUCGCUUGGAAUGCUUAAAGACAAUCUGUUCAACAGAGGAUUGAGCAUCA
B13: chr14:54894545:54894546:-_ENSG00000100528_ENST00000216416|hu_mus|FALSE|FALSE (ssRNA)
RNA: GGGAGUUCUACAGUCCGACGAUCCUUCAUUGGUGGCGUUUUGCAUGCACUUAACUGGACCGAUUCUUCUGUGUUGUUCUAAGAGCUCACCAGAACAUAGAUCAUGCCGUAUAGGUAGUAAAAAAACGCUAGAAGGUAAAAAGCCAACAGAGGAUUGAGCAUCA
B14: chr12:96259795:96259796:+_ENSG00000139343_ENST00000266735|hu_mus|motif|central (ssRNA)
RNA: GGGAGUUCUACAGUCCGACGAUCGAGGACAUUAUUACACCUUAUUAGAACUUCGCCCAGAUGUCCAGACAGCGCCCCAUCGGUGUACUCUUCUGUAUUUGCAAGCUGCAUGUUCAUGUAGCCAUCCACGGAGACCAGGUAGCCCAACAGAGGAUUGAGCAUCA
B15: chr11:106117246:106117247:-_ENSMUSG00000020706_ENSMUST00000021048|mus_mus|motif|central (ssRNA)
RNA: GGGAGUUCUACAGUCCGACGAUCGCAGGCCUUACAAGUUAAAAGUAGAGGCUAGGAAGUAGAGUGCAAUAACUCGUAUCCGGAACGCUAGGAAGCAUCAACCAGAAGUUCUAUAUCUCUUCACAAAACUAGUGACCUCCAGUACAACAGAGGAUUGAGCAUCA
B16: chr7:20150648:20150649:-_ENSMUSG00000044709_ENSMUST00000117222|mus_mus|FALSE|FALSE (ssRNA)
RNA: GGGAGUUCUACAGUCCGACGAUCCUUGAAAGAAUAGGAAAUUAUGUCACUACAUCGAAGCAAGGCCUCGGCCUGUACACCUAUGGGAGUCUGCAGUUGGGAAACGUAGAAGUUGGCCACAUCCAGGUCUGUGGCUCCAAACUGCAACAGAGGAUUGAGCAUCA
B17: chr7:7679991:7679992:-_ENSG00000106399_ENST00000396682|hu_hu|hu_hu_hu_mus_False|18_58 (ssRNA)
RNA: GGGAGUUCUACAGUCCGACGAUCUGGGAUGAAUCUUUUCCAGCUUCCCCACGAAGCACACGGGCCGGUCGAUAUACUGAGCUAGCAUGCUGGCGUUGACGCGCGCUUUGGGGAGCUCCAUCAUGUCCUCCAUGAUUCUGCCGCCAACAGAGGAUUGAGCAUCA
B18: chrX:20248820:20248821:+_ENSMUSG00000001924_ENSMUST00000001989|mus_mus|mus_mus_mus_hu_True|48_58 (ssRNA)
RNA: GGGAGUUCUACAGUCCGACGAUCGGCGAAGUCCGUCACCACAAAGUCAGGUUCUGCCAGUGAGGCCACCAAGGAUUUAAAACUAAUCUUUUUCGGUACUUUGACCUGACUGACGAUGCCUCCACGGAUGUAGUCGGAGAAGUUCAACAGAGGAUUGAGCAUCA
B19: chr9:95013113:95013114:-_ENSG00000196305_ENST00000443024|hu_hu|hu_hu_hu_mus_False|78_78 (ssRNA)
RNA: GGGAGUUCUACAGUCCGACGAUCCUCAGUCAGAAAGGGCGUGUAAGGGGCCAUCAGUCUGCAAAGAGAAAGCAGGACACUGAACAGUGUCUCCAGAGCCAUGACACAGUCUUCCACCCCACUCUCACCCUUUAACCUCCUCCUCAACAGAGGAUUGAGCAUCA
B20: chr16:45382771:45382772:-_ENSMUSG00000022661_ENSMUST00000163230|mus_mus|mus_mus_mus_hu_True|48_88 (ssRNA)
RNA: GGGAGUUCUACAGUCCGACGAUCCUGGGUCAUGUUAUAAGACAAAUGGAUAGGGAGGGCAUGCUUCUCAAAAAAUGUGAGCUAUUGACUAAGACUAACAAUAUUUAUCUAGCUAUAAAAAUAAGUUAAAUGAAUAAGUUAAGACAACAGAGGAUUGAGCAUCA
B21: chrX:148369326:148369327:+_ENSMUSG00000025261_ENSMUST00000112622|mus_hu|FALSE|FALSE (ssRNA)
RNA: GGGAGUUCUACAGUCCGACGAUCCUUGUCUCGCAUUGAAUCAUUAGCUGUGCACAUCAACACAUUCCAAGCACAAAUUAAGAAAUGCAAACAGAACAAAAAAAUAUAUAUAUAUAUAAUUUUUUCCCCUAUCCAAAGGUUUCACAACAGAGGAUUGAGCAUCA
B22: 52112337_52131274_754_3pUTR_ENSMUSG00000022637_ENSMUST00000114471|mouse|control|control (ssRNA)
RNA: GGGAGUUCUACAGUCCGACGAUCAUCAAUGGUUGACUUCAGAGCCAUUGCUUCCAGGCCAGAGCUGAUCUGAUGGACCUCAUGCAGGCACUGUCUGAAGACUUUCCAUGGUACAAUAGUUUUGUCUCCAAAAAACUUCCUCCACAACAGAGGAUUGAGCAUCA

The target in this assay is T1, UNK ZnF1-3. As to the kind of experiment: nsRBNS (natural sequence RNA bind-n-seq); RBNS binding buffer (assumed for nsRBNS): 25 mM Tris pH 7.5, 150 mM KCl, 3 mM MgCl2, 0.01% Triton X-100, 500 ug/ml BSA, 20 U/ml SUPERase-In, 4 C; UNK is unkempt and MSI1 is Musashi-1; names of the RNAs are library labels; protein concentration not given here; high values mean tight binding.
With B1, the binding signal worked out at 1.21 enrichment R.

B2 gave a binding signal of 0.604 enrichment R.

For the molecule B3, the binding signal amounted to 0.55 enrichment R.

For B4, the binding signal stood at 0.789 enrichment R.

B5 registered a binding signal of 1.36 enrichment R.

As for B6, the binding signal turned out to be 1.14 enrichment R.

For the molecule B7, the binding signal was 1.93 enrichment R.

In turn, B8 showed a binding signal of 0.667 enrichment R.

Turning to B9, the binding signal was 2.28 enrichment R.

Turning to B10, the binding signal worked out at 1.57 enrichment R.

The molecule B11 displayed a binding signal of 0.497 enrichment R.

As to B12, the binding signal amounted to 1.31 enrichment R.

As for B13, the binding signal was 1.42 enrichment R.

In turn, B14 registered a binding signal of 0.83 enrichment R.

On to B15, for which the binding signal was 1.8 enrichment R.

B16 yielded a binding signal of 0.807 enrichment R.

On to B17, for which the binding signal was determined as 0.939 enrichment R.

Consider B18, for which the binding signal was 1.04 enrichment R.

For B19, the binding signal worked out at 1.44 enrichment R.

The molecule B20 came in with a binding signal of 2.26 enrichment R.

B21: the binding signal was 0.406 enrichment R.

B22: the binding signal is 0.85 enrichment R.
